Calls of active or inactive are those of the source. Rule for the calls: active = hit-call score of the fitted dose curve at least 0.9, where 1 is the maximum; inactive = score below 0.9.
Tests used:
[1] = target: Transcription factor E2F1 (Homo sapiens) (UniProt Q01094); test: ATG_E2F_CIS: Attagene CIS-FACTORIAL HepG2 Assay for human E2F Transcription Factor 1 (AID 2282935); conditions: HepG2 Attagene cis-reporter, E2F reporter RNA transcripts; actives raise or lower the signal
Procedure, shortened: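 Fluorescent RT-PCR products, digested with HpaI for 2 h at 37 C, are separated by capillary electrophoresis. Source RNA comes from transfected HepG2 cultures treated for 24 h.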

[2] = ATG_E_Box_CIS: Attagene CIS-FACTORIAL HepG2 Assay for human Enhancer Box (E-box) (AID 2282936); conditions: HepG2 E-box cis-reporter transcription, actives raise or lower the signal
Procedure, shortened: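 Fluorescent reporter fragments separated by capillary electrophoresis gave the signal; mRNA came from HepG2 cells transfected with cis-element reporters and treated 24 h. Curves fitted bidirectionally relative to DMSO controls.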

[3] = ATG_M_61_CIS: Attagene CIS-FACTORIAL HepG2 Assay for M61 Transcription Factor (Internal Marker) (AID 2282937); conditions: HepG2 Attagene CIS-FACTORIAL M61 internal marker reporter; actives raise or lower the signal
Procedure, shortened: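 Endogenous transcription factor activity in HepG2 is read through transiently transfected cis-element reporter units. After 24 h dosing, RNA undergoes reverse transcription, PCR and primer extension with 6-FAM before capillary electrophoresis; DMSO-referenced bidirectional fit.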

[4] = ATG_EGR_CIS: Attagene CIS-FACTORIAL HepG2 Assay for human Early Growth Response 1 (EGR1) (AID 2282938); conditions: HepG2 Attagene CIS-FACTORIAL EGR reporter mRNA; actives raise or lower the signal
Procedure, shortened: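 Activity is taken as induction or loss of reporter mRNA versus DMSO, fitted bidirectionally. Transcripts from cis-regulated reporter units in transiently transfected HepG2 were measured after 24 h by RT-PCR with capillary electrophoresis.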

[5] = ATG_M_19_CIS: Attagene CIS-FACTORIAL HepG2 Assay for M19 Transcription Factor (Internal Marker) (AID 2282939); conditions: HepG2 Attagene CIS-FACTORIAL M19 internal marker reporter; actives raise or lower the signal
Procedure, shortened: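 HepG2 cells transiently transfected with cis-regulated multiplexed reporter units, dosed 24 h. Reporter mRNA quantified by RT-PCR and capillary electrophoresis; internal background marker fitted bidirectionally versus DMSO.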

[6] = ATG_ERE_CIS: Attagene CIS-FACTORIAL HepG2 Assay for Estrogen Response Element (ERE) (AID 2282940); conditions: HepG2 ERE cis-reporter, Attagene RNA transcript; actives raise or lower the signal
Procedure, shortened: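 HepG2 cells transiently transfected with multiplexed cis-element reporter units, measuring endogenous transcription factor activity; ERE reporter mRNA quantified after 24 h exposure by RT-PCR, fluorescent labelling, HpaI digestion and capillary electrophoresis. Bidirectional change versus DMSO.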

[7] = target: Hepatocyte nuclear factor 3-beta (Homo sapiens) (UniProt Q9Y261); test: ATG_FoxA2_CIS: Attagene CIS-FACTORIAL HepG2 Assay for human Forkhead box A2 (FOXA2) (AID 2282942); conditions: HepG2 cis-reporter transcription factor activity, 24 h; actives raise or lower the signal
Hepatocyte nuclear factor 3-beta (Homo sapiens), sequence (Q9Y261 whole entry, looked up): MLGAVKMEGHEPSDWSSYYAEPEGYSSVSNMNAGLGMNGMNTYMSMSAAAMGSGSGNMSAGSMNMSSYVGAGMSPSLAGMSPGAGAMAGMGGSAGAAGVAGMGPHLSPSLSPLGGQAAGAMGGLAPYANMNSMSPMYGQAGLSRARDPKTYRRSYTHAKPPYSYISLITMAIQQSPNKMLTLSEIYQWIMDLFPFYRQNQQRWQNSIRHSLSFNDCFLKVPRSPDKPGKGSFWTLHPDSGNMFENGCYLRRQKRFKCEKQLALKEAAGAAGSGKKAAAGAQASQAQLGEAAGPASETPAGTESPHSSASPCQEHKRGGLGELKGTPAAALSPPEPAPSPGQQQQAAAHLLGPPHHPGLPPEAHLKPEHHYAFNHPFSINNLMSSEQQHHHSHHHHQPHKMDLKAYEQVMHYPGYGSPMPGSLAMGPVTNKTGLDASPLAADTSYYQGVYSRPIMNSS
Procedure, shortened: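 Reporter transcript induction is measured by fluorescence after capillary electrophoresis of RT-PCR products from HepG2 cells exposed 24 h. Cis-regulated reporter units report endogenous factor activity; curves fitted both directions against DMSO.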

[8] = ATG_FoxO_CIS: Attagene CIS-FACTORIAL HepG2 Assay for human Forkhead box O (FoxO) (AID 2282943); conditions: HepG2 Attagene cis-reporter, FoxO element, mRNA; actives raise or lower the signal
Procedure, shortened: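 Human hepatoma HepG2 cells carry transiently introduced reporter transcription units controlled by cis promoter elements. Chemical treatment lasted 24 h, and mRNA signal was compared with DMSO.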

[9] = ATG_GATA_CIS: Attagene CIS-FACTORIAL HepG2 Assay for human GATA Binding Protein (AID 2282944); conditions: HepG2 GATA cis-element reporter, Attagene multiplex mRNA; actives raise or lower the signal
Procedure, shortened: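 HepG2 cells transiently transfected with multiplexed cis-element reporter units measure endogenous GATA activity; after 24 h compound exposure, reporter mRNA quantified by RT-PCR and capillary electrophoresis. Changes fitted in both directions vs DMSO.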

[10] = ATG_GLI_CIS: Attagene CIS-FACTORIAL HepG2 Assay for human Zinc Finger Protein GLI1 (AID 2282945); conditions: HepG2, Attagene cis-factorial reporter mRNA, GLI element; actives raise or lower the signal
Procedure, shortened: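 Bidirectional curve fits relative to DMSO, using reporter mRNA levels from RT-PCR plus capillary electrophoresis. Cells were HepG2 transiently carrying cis-regulated reporter constructs, harvested 24 h after dosing.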

[11] = ATG_GRE_CIS: Attagene CIS-FACTORIAL HepG2 Assay for human Glucocorticoid Response Elements (GRE) (AID 2282947); conditions: HepG2 GRE cis-reporter, Attagene multiplex mRNA; actives raise or lower the signal
Procedure, shortened: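 Multiplexed cis-reporter mRNA induction, HepG2, 24 h post-dose. RT-PCR, FAM-labelled, HpaI-digested amplicons by CE. Bidirectional fit vs DMSO.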

[12] = ATG_ISRE_CIS: Attagene CIS-FACTORIAL HepG2 Assay for human Interferon Regulatory Factor 1 (IRF1) binding to an Interferon-Stimulated Response Element (ISRE) (AID 2282948); conditions: HepG2 ISRE cis-reporter (Attagene), mRNA transcription readout; actives raise or lower the signal
Procedure, shortened: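 Signal reflects induction or loss of ISRE-linked reporter mRNA in transiently transfected HepG2 cells after a 24 h treatment, detected by fluorescent RT-PCR fragments on capillary electrophoresis and normalised to DMSO.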

[13] = ATG_M_32_CIS: Attagene CIS-FACTORIAL HepG2 Assay for M32 Transcription Factor (Internal Marker) (AID 2282949); conditions: HepG2 Attagene cis-factorial M32 reporter, mRNA; actives raise or lower the signal;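 note: background control marker of the multiplexed CIS panel rather than a real target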
Procedure, shortened: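 Transient MRTU transfection of HepG2; 24 h compound treatment; TriZol RNA, oligo(dT) RT, reporter PCR, 6-FAM primer extension, HpaI cut, CE. Gain/loss of signal vs DMSO.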

[14] = ATG_M_06_CIS: Attagene CIS-FACTORIAL HepG2 Assay for M06 Transcription Factor (Internal Marker) (AID 2282950); conditions: HepG2 Attagene CIS-FACTORIAL M06 internal marker reporter; actives raise or lower the signal
Procedure, shortened: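 Internal background marker within multiplexed cis-reporter HepG2 system. Cells transiently transfected, dosed 24 h; reporter mRNA measured by RT-PCR, HpaI digestion and capillary electrophoresis. Bidirectional fit relative to DMSO.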

[15] = target: Hypoxia-inducible factor 1-alpha (Homo sapiens) (UniProt Q16665); test: ATG_HIF1a_CIS: Attagene CIS-FACTORIAL HepG2 Assay for human Hypoxia Inducible Factor 1 (HIF1A) (AID 2282951); conditions: HepG2 Attagene cis-factorial HIF1a reporter transcription; actives raise or lower the signal
Hypoxia-inducible factor 1-alpha (Homo sapiens), sequence (Q16665 whole entry, looked up): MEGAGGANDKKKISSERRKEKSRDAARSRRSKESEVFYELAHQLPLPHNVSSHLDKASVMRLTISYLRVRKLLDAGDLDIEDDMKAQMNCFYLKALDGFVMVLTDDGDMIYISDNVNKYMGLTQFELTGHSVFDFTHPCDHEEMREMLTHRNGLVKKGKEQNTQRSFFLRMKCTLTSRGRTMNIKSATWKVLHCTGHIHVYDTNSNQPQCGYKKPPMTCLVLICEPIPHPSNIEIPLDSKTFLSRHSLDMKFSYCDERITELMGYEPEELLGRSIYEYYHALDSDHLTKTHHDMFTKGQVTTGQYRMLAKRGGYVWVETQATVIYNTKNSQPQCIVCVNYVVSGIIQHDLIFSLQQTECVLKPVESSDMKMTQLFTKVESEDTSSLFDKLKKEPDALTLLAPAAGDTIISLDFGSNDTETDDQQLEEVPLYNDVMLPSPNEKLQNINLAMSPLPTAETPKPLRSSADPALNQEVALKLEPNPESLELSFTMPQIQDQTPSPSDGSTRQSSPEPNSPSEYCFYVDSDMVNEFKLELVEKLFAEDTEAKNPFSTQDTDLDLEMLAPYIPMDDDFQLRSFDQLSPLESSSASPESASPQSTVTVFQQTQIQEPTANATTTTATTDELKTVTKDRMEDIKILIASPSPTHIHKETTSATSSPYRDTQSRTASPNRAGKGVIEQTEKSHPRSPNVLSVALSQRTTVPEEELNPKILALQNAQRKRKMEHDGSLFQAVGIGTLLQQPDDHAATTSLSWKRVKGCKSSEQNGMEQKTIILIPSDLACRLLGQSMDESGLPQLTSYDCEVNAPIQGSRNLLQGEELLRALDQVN
Procedure, shortened: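 Fluorescence intensity of capillary-separated, 6-FAM-labelled reporter amplicons gives mRNA induction in HepG2 cells carrying transfected cis-promoter reporter units; cells exposed 24 h, responses fitted up or down from DMSO.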

[16] = target: Hepatocyte nuclear factor 6 (Homo sapiens) (UniProt Q9UBC0); test: ATG_HNF6_CIS: Attagene CIS-FACTORIAL HepG2 Assay for human Hepatocyte Nuclear Factor 6 (HNF6) (AID 2282952); conditions: HepG2 Attagene cis-factorial HNF6 reporter transcription; actives raise or lower the signal
Hepatocyte nuclear factor 6 (Homo sapiens), sequence (Q9UBC0 whole entry, looked up): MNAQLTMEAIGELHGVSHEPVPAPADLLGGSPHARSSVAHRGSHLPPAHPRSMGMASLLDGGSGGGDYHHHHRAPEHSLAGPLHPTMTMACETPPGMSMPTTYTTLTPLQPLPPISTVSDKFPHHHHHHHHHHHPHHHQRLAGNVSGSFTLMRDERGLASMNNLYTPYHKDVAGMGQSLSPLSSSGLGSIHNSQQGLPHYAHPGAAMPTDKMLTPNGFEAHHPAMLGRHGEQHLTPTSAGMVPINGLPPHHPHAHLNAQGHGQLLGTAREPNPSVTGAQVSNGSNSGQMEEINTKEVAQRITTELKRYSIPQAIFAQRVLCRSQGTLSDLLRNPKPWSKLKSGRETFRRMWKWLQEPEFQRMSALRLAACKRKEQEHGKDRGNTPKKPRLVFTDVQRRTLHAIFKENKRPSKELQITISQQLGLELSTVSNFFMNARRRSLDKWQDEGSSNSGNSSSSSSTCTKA
Procedure, shortened: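 Endogenous factor activity read in transiently transfected HepG2 via promoter-regulated reporter transcripts. RNA harvested 24 h post-dosing, reverse-transcribed, PCR-amplified, FAM-labelled, HpaI-digested and resolved by capillary electrophoresis; fitted in both directions against DMSO.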

[17] = target: Heat shock factor protein 1 (Homo sapiens) (UniProt Q00613); test: ATG_HSE_CIS: Attagene CIS-FACTORIAL HepG2 Assay for human Heat Shock Transcription Factor 1 (HSE) (AID 2282953); conditions: HepG2 HSE cis-reporter, Attagene RNA transcription; actives raise or lower the signal
Heat shock factor protein 1 (Homo sapiens), sequence (Q00613 whole entry, looked up): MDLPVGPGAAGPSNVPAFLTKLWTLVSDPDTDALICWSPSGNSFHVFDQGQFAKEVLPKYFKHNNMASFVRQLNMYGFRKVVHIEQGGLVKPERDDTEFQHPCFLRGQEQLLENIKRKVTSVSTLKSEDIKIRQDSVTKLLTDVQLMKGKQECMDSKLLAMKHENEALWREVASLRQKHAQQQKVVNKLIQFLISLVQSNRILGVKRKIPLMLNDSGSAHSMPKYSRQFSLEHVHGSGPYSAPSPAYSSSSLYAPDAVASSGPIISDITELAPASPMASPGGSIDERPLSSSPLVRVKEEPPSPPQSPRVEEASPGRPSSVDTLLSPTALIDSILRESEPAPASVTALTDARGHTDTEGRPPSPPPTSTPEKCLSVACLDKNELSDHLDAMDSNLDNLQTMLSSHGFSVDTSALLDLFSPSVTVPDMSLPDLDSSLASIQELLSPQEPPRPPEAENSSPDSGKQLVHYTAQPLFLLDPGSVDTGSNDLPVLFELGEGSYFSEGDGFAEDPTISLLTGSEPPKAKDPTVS
Procedure, shortened: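 HepG2 cells transfected with cis-promoter reporter units sensing endogenous transcription factor activity; reporter mRNA quantified 24 h post-dose by RT-PCR and capillary electrophoresis of 6-FAM-labelled products. Bidirectional fitting against DMSO.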

[18] = ATG_MRE_CIS: Attagene CIS-FACTORIAL HepG2 Assay for human Metal Responsive Element (MRE) (AID 2282954); conditions: HepG2 MRE cis-reporter transcription, Attagene multiplex; actives raise or lower the signal
Procedure, shortened: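 Multiplexed cis-reporter assay in human HepG2 liver cells, 24 h incubation with test chemical. Reporter transcripts measured by RT-PCR and capillary electrophoresis; values from bidirectional curve fitting versus DMSO.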

[19] = ATG_PBREM_CIS: Attagene CIS-FACTORIAL HepG2 Assay for human Phenobarbital-responsive Enhancer Module (PBREM) (AID 2282955); conditions: HepG2 PBREM cis-reporter, Attagene multiplexed transcription; actives raise or lower the signal
Procedure, shortened: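 Cells were transfected with cis-element reporter units and treated for 24 h, after which RNA was extracted and reporter transcripts measured by RT-PCR and capillary electrophoresis.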

[20] = ATG_Ets_CIS: Attagene CIS-FACTORIAL HepG2 Assay for human Erythroblast Transformation Specific (ETS) (AID 2282941); conditions: HepG2 ETS cis-reporter transcription, actives raise or lower the signal
Procedure, shortened: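 Multiplexed reporter transcript profiling: HepG2, 24 h treatment, total RNA to cDNA, PCR, 6-FAM labelling, HpaI cut, capillary electrophoresis. Gain- or loss-of-signal fitted against DMSO.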

Measured: outcome

Transcription factor E2F1 (Homo sapiens), sequence (Q01094 whole entry, looked up): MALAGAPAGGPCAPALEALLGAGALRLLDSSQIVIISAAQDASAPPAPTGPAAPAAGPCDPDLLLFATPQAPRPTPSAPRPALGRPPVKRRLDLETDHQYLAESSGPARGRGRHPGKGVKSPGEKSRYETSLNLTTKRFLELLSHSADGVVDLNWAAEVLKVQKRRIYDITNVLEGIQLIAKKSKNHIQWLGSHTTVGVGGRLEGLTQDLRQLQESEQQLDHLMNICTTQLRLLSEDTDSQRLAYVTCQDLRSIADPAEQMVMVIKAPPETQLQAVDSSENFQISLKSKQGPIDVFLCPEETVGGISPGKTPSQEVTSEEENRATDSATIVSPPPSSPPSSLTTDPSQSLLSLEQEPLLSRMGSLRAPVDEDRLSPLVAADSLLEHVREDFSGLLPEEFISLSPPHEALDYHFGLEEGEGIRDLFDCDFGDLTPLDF

NC(=O)N(O)[C@@H]1COc2cc(OCc3ccccc3)ccc21
inactive: [1] | [2] | [3] | [4] | [5] | [6] | [7] | [8] | [9] | [10] | [11] | [12] | [13] | [14] | [15] | [16] | [17] | [18] | [19]

OCCNCCO
inactive: [1] | [2] | [3] | [4] | [5] | [6] | [20] | [7] | [8] | [9] | [10] | [11] | [12] | [14] | [15] | [17] | [18]

O=C(O)c1ccc2c(c1)nc(C(=O)NC1CCN(C3CC3)CC1)n2Cc1cc(-c2ccc(Cl)s2)on1
inactive: [1] | [2] | [3] | [4] | [5] | [6] | [7] | [8] | [9] | [10] | [12] | [14] | [15] | [17] | [18] | [19]

CC(=O)c1ccccc1
inactive: [1] | [2] | [3] | [4] | [5] | [6] | [7] | [8] | [9] | [10] | [12] | [14] | [15] | [17] | [18] | [19]

O=C(NO)C1(NS(=O)(=O)c2ccc(Oc3ccc(F)cc3)cc2)CCOCC1
inactive: [1] | [2] | [3] | [4] | [5] | [6] | [7] | [8] | [9] | [10] | [11] | [12] | [14] | [15] | [17] | [18]

CC1(C)C(=O)N(Cl)C(=O)N1Cl
inactive: [1] | [2] | [3] | [4] | [5] | [6] | [7] | [8] | [9] | [10] | [11] | [12] | [14] | [15] | [16] | [17] | [18]

OCCOCCOCCO
inactive: [1] | [2] | [3] | [4] | [5] | [6] | [7] | [8] | [9] | [10] | [11] | [12] | [14] | [15] | [16] | [17] | [18] | [19]
